Rows were chosen to be rich in hits. Some 3.5% of all compounds tested hit in one or more screens of this group.
Autofluor counter: counter-screen for toxin protease inhibitors: compound fluorescence. compound autofluorescence counterscreen, microsphere flow cytometry; active compounds read high. fluorescence intensity (concentration not given with the values). 360,000 compounds, 3.1% hits. AID 624483; in the data active means fluorescence intensity above about 16000; inconclusive means no clear call, values can overlap the other calls
BoNT A protease: BoNT/A light chain protease inhibitors, primary screen, biochemical, flow cytometry, MLPCN library | Botulinum neurotoxin type A light chain protease (Clostridium botulinum A str. ATCC 3502) | multiplex microsphere protease substrate cleavage | inhibition, % at 10 µM | 360,000 compounds, 0.17% hits; further: plate controls were buffer without enzyme for full effect and enzyme alone for no effect
Anthrax LF inh2: Bacillus anthracis LF protease inhibitors, primary screen, biochemical, multiplex microsphere, MLPCN library. Lethal factor (Bacillus anthracis), P15917. multiplex microsphere protease cleavage assay. inhibition, % at 10 µM. 360,000 compounds, 0.12% hits; further: plate controls were buffer without enzyme for full effect and enzyme alone for no effect
Target sequence (P15917 whole entry, looked up): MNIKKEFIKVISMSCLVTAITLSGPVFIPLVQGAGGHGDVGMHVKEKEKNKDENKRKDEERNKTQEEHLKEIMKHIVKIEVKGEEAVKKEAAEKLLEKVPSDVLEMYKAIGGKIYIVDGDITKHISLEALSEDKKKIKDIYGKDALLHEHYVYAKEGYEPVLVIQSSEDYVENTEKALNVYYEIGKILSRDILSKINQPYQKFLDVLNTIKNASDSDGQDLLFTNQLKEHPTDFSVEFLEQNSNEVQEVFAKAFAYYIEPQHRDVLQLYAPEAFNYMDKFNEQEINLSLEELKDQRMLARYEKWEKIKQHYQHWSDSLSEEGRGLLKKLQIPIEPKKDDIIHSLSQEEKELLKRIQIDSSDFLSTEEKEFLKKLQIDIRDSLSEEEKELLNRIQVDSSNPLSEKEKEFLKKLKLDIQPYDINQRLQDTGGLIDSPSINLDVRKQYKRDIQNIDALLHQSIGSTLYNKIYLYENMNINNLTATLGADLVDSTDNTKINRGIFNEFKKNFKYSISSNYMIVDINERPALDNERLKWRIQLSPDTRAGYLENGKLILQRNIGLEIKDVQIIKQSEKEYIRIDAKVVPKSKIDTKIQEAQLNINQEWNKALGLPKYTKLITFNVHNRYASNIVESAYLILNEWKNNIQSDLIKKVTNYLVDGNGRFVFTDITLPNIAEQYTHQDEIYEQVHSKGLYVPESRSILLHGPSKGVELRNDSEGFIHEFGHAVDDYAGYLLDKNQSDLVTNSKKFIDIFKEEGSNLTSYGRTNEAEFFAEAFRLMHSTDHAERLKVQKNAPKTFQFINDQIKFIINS
BJeLR viability: MLPCN primary cell-based screen for lethality selective to Ras in HRASV12 cells; BJeLR (HRASV12) viability, CellTiter-Glo ATP luminescence, 48 h; 300,000 compounds, 0.17% hits; inhibition, % (test concentration not listed); in the data active means inhibition above about 50%; inconclusive means no clear call, values can overlap the other calls
BoNT-F LC inh: BoNT/F light chain protease inhibitors, primary screen, biochemical, flow cytometry, MLPCN library; Botulinum neurotoxin type F light chain protease (Clostridium botulinum); 360,000 compounds, 0.22% hits; inhibition, % at 10 µM; Multiplex microsphere protease cleavage assay; in the data active means inhibition above about 35%, passing the limit was not always enough; inconclusive means no clear call, values can overlap the other calls; further: plate controls were buffer without enzyme for full effect and enzyme alone for no effect
An asterisk follows results filed as active; u = inconclusive; x = no result shown; ! = a repeat was not active. Unless noted, no stated cut-off is given here; in the data, active means inhibition above about 30%; inconclusive means no clear call, values can overlap the other calls; inactive means below that.

SMILES	Autofluor counter	BoNT A protease	Anthrax LF inh2	BJeLR viability	BoNT-F LC inh
O=C(NCc1ccc(Cl)cc1)c1noc2c1CCCC2	8038	-1	-6	9	-4
Cc1ccc(-n2c(Cn3nc(C(F)(F)F)cc3C)n[nH]c2=S)cc1	17459*	u	-4	9	-6
COc1cc(C(C(=O)NC2CCCCC2)N(Cc2cccs2)C(=O)Cc2c[nH]c3ccccc23)cc(OC)c1OC (configuration not stated)	23578*	-3	-2	0	-4
CC(C)OC(=O)c1ccc(Cn2nnc3ccccc3c2=O)cc1	20849*	4	0	-11	7
CCN(CC)S(=O)(=O)c1cc(NC(=O)c2cc(-c3ccccn3)nc3ccccc23)ccc1C	4248	-1	-2	1	-5
O=C(COC(=O)COc1ccc2ccccc2c1)NCC(F)(F)F	4574	4	-6	16	37*
Cc1ccc(CN2CCN(Cc3cccn3-c3ccccn3)CC2CCO)o1 (configuration not stated)	2535	0	1	-16	-2
COc1ccc(-c2cc(-c3nnc(COC(=O)CC4CC5CCC4C5)o3)c3ccccc3n2)cc1OC (configuration not stated)	2180	52*	16	0	5
CC(=O)c1cccc(NC(=O)Cc2cccs2)c1	23709*	0	-2	-7	0
Cc1ccc(Sc2c([N+](=O)[O-])ncn2C)cc1	15373	2	-8	-19	2
Cc1ccc(S(=O)(=O)NC2(C(F)(F)F)C(=O)Nc3c2c(=O)n(C)c(=O)n3C)cc1 (configuration not stated)	7134	0	-7	-4	2
COc1ccc(Cn2c(/C=C/c3ccccc3)nc3ccccc32)cc1	24328*	-1	2	1	-4
COc1ccccc1N=Nc1nc(-c2ccccc2)c(-c2ccccc2)[nH]1	1883	0	-3	-3	-25
CNC(=S)NNC(=O)c1cccn(Cc2cccc(Cl)c2)c1=O	24235*	-2	0	0	-3
Cc1cccc(-c2nnc3n2N=C(c2ccccc2)CS3)c1	20710*	u	0	-2	-2
Cc1ccc(S(=O)(=O)N2CCN(CC(=O)NC3CCCc4ccccc43)CC2)cc1C (configuration not stated)	21955*!	0	0	0	6
Cc1ccccc1-c1nc(CN2CCC(C(=O)NCC3CCCO3)CC2)c(C)o1 (configuration not stated)	25315*	-4	-8	2	-6
Cc1ccc2cc(CN(CC(C)C)C(=O)C3CCCO3)c(=O)[nH]c2c1 (configuration not stated)	8755	1	-7	0	-4
CC1SC(c2ccc(Cl)cc2Cl)NC1=O (configuration not stated)	4826	-1	-3	4	5
COc1cccc(/C=c2\sc3nc(-c4cccs4)nn3c2=O)c1OC	5658	0	-7	-1	4
COc1ccc(C(=O)c2cnc(/N=C/N(C)C)s2)cc1	4215	0	8	8	5
COC(=O)c1ccccc1NC(=O)COC(=O)Cc1ccc(S(=O)(=O)N2CCOCC2)s1	3687	-1	-5	x	-3
COc1ccc(-c2csc(NC(=O)C3=COCCO3)n2)c(OC)c1	4704	5	4	-5	2
COc1cccc(/C=c2/s/c(=C(\C#N)C(=O)N3CCOCC3)n(-c3ccccc3)c2=O)c1	20549*	u	-7	0	5
COc1ccccc1C(=O)C1Nc2ccccc2-c2nnc(SC)nc2O1 (configuration not stated)	21854*	4	2	9	7
SMILES	Autofluor counter	BoNT A protease	Anthrax LF inh2	BJeLR viability	BoNT-F LC inh
NC(=O)CC(NC(=O)Cc1cccc2ccccc12)c1ccc(NC2CC3CCC2C3)c([N+](=O)[O-])c1 (configuration not stated)	2904	0	-5	0	-3
Cc1c(NC(=O)C(C)OC(=O)c2ccc(Cl)nc2)c(=O)n(-c2ccccc2)n1C (configuration not stated)	2541	0	3	-1	-3
OC[C@@H]1CN(Cc2ccc3c(c2)OCO3)C[C@H](n2cnc3c(NCc4ccc(F)cc4)ncnc32)O1	3181	-1	-5	x	2
O=C(OCC(=O)N1CCC(Cc2ccccc2)CC1)c1cccnc1Cl	2962	-3	-9	x	-33
CCc1ccc(CCC(=O)Nc2nnc(C)s2)o1	20941*	u	0	2	-2
CC(OC(=O)CNC(=O)C12CC3CC(CC(C3)C1)C2)C(=O)Nc1ncc(Cl)cc1Cl (configuration not stated)	18610*	3	0	-7	4
c1ccc(-c2cn3c(n2)SCC3)cc1	x	x	x	-1	x
COC(=O)Nc1ccc(S(=O)(=O)N(C)C)cc1	20816*	0	-3	7	-2
Cc1onc(-c2c(F)cccc2Cl)c1C(=O)NCCCN1CCOCC1	20261*	u	2	2	1
O=C(O)C1C2CCCCC2=C2CCCCC2C1C(=O)O (configuration not stated)	18813*	u	0	3	3
COc1ccc(Cn2ccnc2)cc1Br	23086*	-1	0	4	-5
CC1CCCN(S(=O)(=O)c2ccc(NC(=O)c3cccc(-n4cnnn4)c3)cc2)C1 (configuration not stated)	20061*	1	-2	0	0
O=C(O)c1ccc(Sc2nnc(-c3cccc(Br)c3)o2)c([N+](=O)[O-])c1	22792*	u	-3	4	-3
CCCCSc1nc(NCc2ccco2)c2c3c(sc2n1)COC(C)(C)C3	16223*	0	-2	-2	-3
COC(=O)C(C)NC(=O)c1ccc(C(C)(C)C)cc1 (configuration not stated)	2182	-1	0	-8	1
CC(=NNC(=S)N1CC2CCC(CC2)C1)c1cnccn1	3454	40*	54*	x	59*
C[C@H](CO)N1C[C@H](C)[C@@H](CN(C)C(=O)Nc2ccc(F)cc2)Oc2ncc(-c3ccc(F)cc3)cc2C1=O	3135	0	-6	x	2
O=C1NC[C@H](CCCCN2C[C@H](Cc3ccc(O)cc3)N(CCc3ccccc3)C(=O)C2=O)N(CCC2CCCCC2)C1=O	5837	0	4	x	4
COc1ccc(NC(=O)Nc2ccc3c(c2)CCC3)cc1	5021	1	-3	3	6
COc1ccc(CNC(=O)c2cc(-c3ccco3)on2)cc1	20809*	2	1	1	3
O=C(NCc1ccccn1)c1ccc(Br)s1	17043*	-5	-10	7	-9
CCOc1ccc(C2=Nn3cnnc3SC2)cc1	22944*	1	2	-1	2
COc1ccc(-n2c(SCC(=O)Nc3ccccc3OC)nc(O)c(Cc3ccccc3)c2=O)cc1	4423	0	0	2	3
COc1cccc(C(NC(C)=O)c2nc(-c3cccs3)cs2)c1 (configuration not stated)	3978	0	3	x	2
Cc1c(Cl)cccc1NC(=S)N1CCCCCC1	4662	-2	-7	-3	8
Cc1ccc(NC(=O)NCc2ccc3[nH]c(C)cc3c2)cc1	2383	29	-69	13	-102
CN(CC(=O)Nc1ccc(Cl)c(Cl)c1)C1CCCCC1	3536	-1	1	-7	21
